Test results reported in PubChem BioAssay AID1117319 (Southern Research Institute, 2015).
Values joined by “and” are separate entries in the source; they are usually repeats but may differ in a detail not shown here. Equal entries are not always repeated. The whole screen tested about 260,000 compounds, of which about 1,500 (0.58%) were called active. Not shown: some 5% with an inconclusive outcome.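 The calls were made as follows: active = inhibition above a set limit at one or more doses, reproduced on every date tested; inconclusive = results disagree between test dates, or hit never tested in dose response; inactive = the rest.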 A selection follows. Measured potencies and affinities stand elsewhere.

Molecular target: Virion infectivity factor (Human immunodeficiency virus type 1 group M subtype B (isolate BH10)) + Virion infectivity factor (Human immunodeficiency virus type 1 group M subtype B (isolate BRU/LAI)) + Virion infectivity factor (Human immunodeficiency virus type 1 group M subtype B (isolate PCV12)) + Virion infectivity factor (Human immunodeficiency virus type 1 group M subtype B (isolate HXB2)) + DNA dC->dU-editing enzyme APOBEC-3G (Homo sapiens) (UniProt P69720+P69721+P69722+P69723+Q9HC16)
Assay: HIV-1 Vif–A3G interaction blockers – biochemical, TR-FRET, GST-Vif 1-94, biotin-A3G peptide, dose response retest, primary screen (AID 1117319);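 also: Vif residues 1-94 fused to GST binding biotinylated APOBEC3G peptide 110-148; 0% = full assay without inhibitor and 100% = GST in place of GST-Vif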
Settings: TR-FRET GST-Vif / biotin-A3G peptide binding; stronger effect = higher value

inhibition, inactive:
Cc1nc(C)c(C(=O)C2=C(O)C(=O)N(CCCn3ccnc3)C2c2ccc(Cl)cc2)s1 (stereo not drawn) 0.13%, COc1ccc(-c2cc(C(=O)N3CCC3)c3ccccc3n2)cc1OC -14.9%, Cc1ccc(C(=O)O)c(C(=O)Nc2nc3ccccc3s2)c1 -4.97%, O=C(/C=C/c1cccs1)Nc1ccc(N2CCOCC2)c(S(=O)(=O)Nc2ccccc2Cl)c1 -5.05%, CC1=CC2=NC(=O)/C(=C\c3cccn3CCOc3cccc(C)c3)C(=N)N2O1 -1.97%, O=Cc1cccn1-c1ccc2ccccc2c1 -0.71%, Cn1c(=O)n(C)c2cc(/C=C3/NC(=O)N(Cc4ccccc4)C3=O)ccc21 -1.59%, Cn1cccc1/C=C1\SC(=Nc2ccccc2)NC1=O -5.03%, O=C1N/C(=C/c2cccn2-c2ccc(F)cc2)C(=O)N1Cc1ccccc1 6.05%, O=C1Nc2ccccc2/C1=C\c1cccn1-c1ccc(OC(F)(F)F)cc1 5.25%, COc1cccc(OCCn2cccc2/C=C2/C(=N)N3OC(C)=CC3=NC2=O)c1 1.07%, Cc1ccc(/C=C2/NC(=O)N(Cc3ccccc3)C2=O)s1 3.49%, O=C(COC(=O)c1ccccc1Sc1ccc(C(F)(F)F)cc1[N+](=O)[O-])NC(=O)NC1CCCC1 -2.59%, CCCN1C(=O)/C(=c2\sc3nc(=O)c(Cc4ccc(C)cc4)nn3c2=O)c2ccccc21 1.89%, CC1(C(=O)O)CCC(C(=O)NNC(=O)c2ccccc2O)C1(C)C (stereo not drawn) -0.63%, COc1cc(/C=C2\SC(=O)N(CCNC(=O)c3c(C)noc3C)C2=O)cc(OC)c1OC -5.96%, Cc1ccc(S(=O)(=O)N2CCOCC2)cc1NC(=O)COC(=O)c1ccc2c(c1)OCCO2 -7.03%, O=C1N/C(=C/c2cccn2-c2ccccc2)C(=O)N1Cc1ccc(F)cc1 15.6%, O=C1N/C(=C/c2cccn2-c2ccc(F)cc2)C(=O)N1Cc1ccccc1F 5.17%, COc1ccc(NC(=O)CN(C)C(=O)C2CC(=O)N(c3cccc4ccccc34)C2)cc1 (stereo not drawn) 2.19%, COc1cc(C2CC(=O)Nc3cc(C)c(C)cc32)cc(OC)c1OC (stereo not drawn) -9.63%, COc1cc2c(cc1OC)C(c1cccc(OC)c1OC)CC(=O)N2 (stereo not drawn) 2.22%, O=C(NCC(=O)N(c1ccc2c(c1)OCO2)C(C(=O)NC1CCCC1)c1ccncc1)c1ccco1 (stereo not drawn) 21.4%, CC(C)(C)NC(=O)C(c1ccncc1)N(C(=O)CNC(=O)c1ccco1)c1ccc(F)cc1 (stereo not drawn) 5.09%, COc1cccc(NC(=O)CN(C)C(=O)CCCc2nc3ccccc3c(=O)[nH]2)c1 4.69%, CCCCCOc1ccc(C2NC(=O)NC2=O)cc1 (stereo not drawn) 0.64%, CCN(c1ccc(OC)cc1)S(=O)(=O)c1nnc(NC(=O)COc2ccccc2)s1 6.53%, O=C(CN1C(=O)CCSc2ccccc21)Nc1ccc2c(c1)OCCO2 4.27%, COC(=O)c1ccc(COc2ccccc2/C=C(\C#N)C(=O)Nc2ccc(C)cc2)cc1 -4.01%, COC(=O)c1ccc(COc2ccccc2/C=C(\C#N)C(=O)Nc2c(C)cccc2C)cc1 -2.89%, COCCNC(=O)C1(C)Oc2ccccc2NC1=O (stereo not drawn) 1.83%, Cc1oc(-c2ccccc2F)nc1CS(=O)(=O)CC(=O)N1CCN(Cc2ccccc2)CC1 5.89%, CCOC(=O)CN(C(=O)CSc1nnc(COc2ccc(OC)cc2)n1C)c1ccccc1 0.19%, COc1ccc(-c2nnn(CC(=O)c3ccc4c(c3)OCCO4)n2)cc1OC 21.5%, CCOc1ccc(-c2nnn(CC(=O)c3ccc4c(c3)OCCO4)n2)cc1 -11.1%, CN(C)c1ccc(CNC(=O)C2CCN(S(=O)(=O)c3ccc4c(c3)oc(=O)n4C)CC2)cc1 -3.31%, COc1ccc2c3c(cccc13)OCC2=O 24.2%, CCC1=NNc2cccc3c(OC)ccc1c23 10.8%, COc1ccccc1NC(=O)c1nnn(Cc2ccccc2)c1NC(=O)C(F)(F)F 0.14%, CCn1cc(S(=O)(=O)Nc2nc3ccc(OC)cc3s2)cn1 -2.85%, Nc1ccccc1SCc1ccccc1 -5.9%, Cn1c(SCc2ccccc2)nccc1=O 1.19%, CCOC(=O)c1nnc2cc(-c3ccc(Br)cc3)nn2c1C 1.62%, COc1ccccc1OCCSc1nc(N)cc(N)n1 4.3%, COc1ccc2nc3cccc(OC)c3nc2c1 15.1%, COc1ccc2nc3ccccc3nc2c1NC(=O)c1ccc(Br)cc1 -5.53%, CCOC(=O)c1cc(-c2ccco2)nn1-c1ccc(C)cc1 -3.18%, Cc1ccc(-n2nc(-c3ccco3)cc2C(=O)NCc2cccnc2)cc1 9.86%, CN(C)C(=O)CSc1nnc([C@H](Cc2ccccc2)NC(=O)OC(C)(C)C)o1 -2.79%, O=S1(=O)N=C(Nc2ccc(N3CCOCC3)c(Cl)c2)c2ccccc21 12.7%, O=C(CCC(=O)c1cccs1)NCc1ccc(Cl)cc1 1.67%, CCCC(=O)C1=C(O)C(C(=O)OC)C(C)(C)CC1=Nc1ccc(N)cc1 (stereo not drawn) 0.65%, CCC(=NCc1ccccc1)C1=C(O)C(C(=O)OC)C(C)(C)CC1=O (stereo not drawn) 5.76%, CCCC(=Nc1ccccc1)C1=C(O)C(C(=O)OC)C(C)(C)CC1=O (stereo not drawn) 26.8%, CCCC(=NCc1ccccc1)C1=C(O)C(C(=O)OC)C(C)(C)CC1=O (stereo not drawn) 3.41%, O=S(=O)(NCCN1CCN(S(=O)(=O)c2ccccc2F)CC1)c1ccccc1F 1.35%, O=C1NC(=O)/C(=C\c2cn(CC(=O)N3CCOCC3)c3ccccc23)S1 -3.19%, O=C(COC(=O)/C=C/c1cc(Br)ccc1F)Nc1ccc2[nH]c(=O)[nH]c2c1 -2.89%, Cc1cccc(N2CC(C(=O)O)CC2=O)c1 (stereo not drawn) -2.42%, Cc1ccc(SCC(=O)Nc2nnc(-c3ccco3)o2)cc1 6.62%, CC(=O)Nc1ccc(N=Cc2c(O)c3ccccc3oc2=O)cc1 -14.5%, Cc1ccc(-c2oc3ncnc(N)c3c2-c2ccc(C)cc2)cc1 -8.91%, COc1ccc(-c2oc3ncnc(N)c3c2-c2ccccc2)cc1 -1.94%, Cc1c(NC(=O)COc2ccc(C(C)C)cc2)c(=O)n(-c2ccccc2)n1C -8.62%, CCCCCCC(O)(c1ccccc1)C(CN1CCOCC1)c1ccccc1 (stereo not drawn) 0.34%, Cc1noc(N)c1C(=O)Nc1ccc(F)c(Cl)c1 -9.43%, CCc1noc(C)c1C(=O)Nc1ccc(F)c(F)c1 -2.68%, Cc1nc2scc(-c3ccc(Cl)cc3)c2c(=O)o1 19.2%, CCOc1ccc(C(=O)COc2ccc(NC(C)=O)cc2)cc1 6.05%, CCOC(=O)C1=C(N)n2c(s/c(=C\c3cccs3)c2=O)=C(C(=O)OCC)C1c1cccs1 (stereo not drawn) -6.07% and -0.48%, CCOC(=O)C1=C(N)n2c(s/c(=C/c3ccccc3)c2=O)=C(C(=O)OCC)C1c1ccccc1 (stereo not drawn) -3.94%, CCOC(=O)C1=C(C)NC(C)=C(C(=O)OCC)C1c1ccco1 22.4%, CCOC(=O)C1=c2s/c(=C\c3cccnc3)c(=O)n2C(N)=C(C(=O)OC)C1c1cccnc1 (stereo not drawn) -8.08%, CCOC(=O)C1=c2s/c(=C\c3ccncc3)c(=O)n2C(N)=C(C(=O)OC)C1c1ccncc1 (stereo not drawn) -6.47%, CCOC(=O)C1=C(N)n2c(s/c(=C\c3ccncc3)c2=O)=C(C(=O)OCC)C1c1ccncc1 (stereo not drawn) -12.8%, Cc1cc(SCC(=O)OC(C)C(=O)N(C)c2ccccc2)nc2ccccc12 (stereo not drawn) -7.66%, COC(=O)c1ccc(CNC(=O)Cn2nnnc2CN(C)C(C)C)cc1 -4.98%, COCCNC(=O)CSc1cc(-c2ccccc2)c2ccc(OC)cc2n1 -24.8%, COc1ccccc1CNC(=O)c1ccc(OC(C)C)cc1 -1.85%, O=C(NCc1cccnc1)c1nn2cccnc2c1Cl 14.7%, O=C(CSc1nnc2ccccn12)NNC(=O)c1cccc([N+](=O)[O-])c1 -9.15%, COc1cc2nc(CCc3ccccc3)oc(=O)c2cc1OC 19.2%, Clc1cc2nc3ccccn3c2cc1Cl -1.52%, N#Cc1ccc2c(c1)nc1ccccn12 16.5%, CC1=CN2CC(O)CN=C2C=C1 (stereo not drawn) -3.44%, Cc1cnc(C(=O)OCC(=O)N(Cc2ccccc2)C(C)(C)C)cn1 -7.28%, Cc1cc(C(=O)OCC(=O)c2ccc3c(c2)OCCO3)c(C)o1 7.16%, COC(=O)CCN(C(=O)c1ccc(Cl)c([N+](=O)[O-])c1)c1ccccn1 21.1%, CN1c2ccc([N+](=O)[O-])cc2N(C)C1(C)c1ccccc1 (stereo not drawn) -8.03%, O=[N+]([O-])c1ccc2c(c1)N([O-])C1(CCCCC1)[N+]2=O -0.91%, O=C(COC(=O)c1ccc(S(=O)(=O)N2CCOCC2)cc1)Nc1ccccc1F -5.99%, C=CCN(CC=C)C(=S)NC(=O)c1ccc(OC)c(Br)c1 3.9%, C=CCN(CC=C)C(=S)NC(=O)c1ccc(C)c(Br)c1 3.99%
